# HCV inhibitor: qHTS Assay for Inhibitors of Hepatitis C Virus (HCV). Huh7.5.1 HCVcc-Cre infection, luciferase reporter, 44 h. 340,000 tested, 3.4% active. AID 651820, 2012. Potency, µM (titrated, usually from 41.8 µM), for inactives: at the top dose activity change, negative = inhibition, hits mostly inhibitors
#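 Whole-lifecycle infectious HCVcc-Cre system; cells 1,000/well, compound then virus (~0.5 moi) added 4 h after plating, 44 h culture. Luciferase read 15 sec following 15 min substrate incubation, room temp.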
# LASV entry inh: qHTS for Inhibitors of binding or entry into cells for Lassa Virus | Potency, µM (highest dose often 37.9 µM), inactives show top-dose activity change, negative = inhibition, hits mostly inhibitors | 300,000 tested, 1.2% active | Lassa virus pseudotype entry inhibition, cell reporter; calls by dose curve; tested in HEK293 cells; note: nearly all actives have a fitted effect of over 50% in size
# Sm TGR inh: qHTS Assay for the Inhibitors of Schistosoma Mansoni Peroxiredoxins; Potency, µM (doses to about 114 µM), for the others: top-dose activity change, negative = inhibition, usual class: inhibitors; 360,000 tested, 3% active; Schistosoma mansoni thioredoxin glutathione reductase (TGR), Q962Y6; purified TGR, DTNB reduction, TNB absorbance 405 nm; note: nearly all actives have a fitted effect of over 60% in size
#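 TGR 20 nM + NADPH 100 uM (dispensed conc.), cpd preinc 15 min RT; start with NADPH (500 uM addition) then DTNB (15 mM addition). Kinetic TNB absorbance, 405 nm filter. Four-parameter Hill fit across titration.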
# FMDV inh: High Throughput Screening for Foot and Mouth Disease Virus Antivirals | Potency, µM (series often up to 57.9 µM), inactives show at the top dose activity change, negative = inhibition, actives largely listed as inhibitors | 410,000 tested, 1.2% active | FMDV antiviral cell-based qHTS; calls by dose curve; tested in HEK293T cells; note: read-out not given here; nearly all actives have a fitted effect of over 45% in size
# MARV entry inh: qHTS for inhibitors of binding or entry into cells for Marburg Virus; Marburg virus pseudotyped entry inhibition, cell reporter; Potency, µM (doses to about 37.8 µM), without a hit: at the highest dose activity change, negative = inhibition, actives largely listed as inhibitors; 300,000 tested, 1.8% active; AID 540276, 2011; calls by dose curve; tested in HEK293 cells
# RE007 growth inh: qHTS Assay for Inhibitors of the HIV-1 protein Vpr; 360,000 tested, 0.21% active; AID 651644, 2012; S. pombe RE007 Vpr strain, BacTiter-Glo ATP luminescence, 24 h; Potency, µM (doses to about 92.2 µM), for inactives: top-dose activity change, negative = less growth, actives largely listed as inhibitors; active = well fitted falling curve with a large enough effect; inconclusive = small, poorly fitted or top-dose-only effect; inactive = no such curve, though single readings can be large or run the other way; note: nearly all actives have a fitted effect of over 50% in size
#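 Fission yeast RE007 carrying one integrated HIV-1 vpr copy, seeded at OD 0.01 in PMG+AL medium with 23 nL pinned compound. Grown 24 h at 30 degrees; viability read by BacTiter-Glo luminescence after 5 min.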
# An asterisk follows results filed as active; ? = inconclusive; · = no result given; ! = repeats disagree; [ ] = another dose, or the depositor's remark. Rows were chosen to be rich in hits. Some 7.2% of all compounds tested hit in one or more screens of this group. Unless noted, calls come from the whole dose curve; as a rule, active = well fitted curve in the direction sought with a large enough effect; inconclusive = small, poorly fitted or top-dose-only effect, or another doubt; inactive = no such curve, though single readings can be large; an effect the other way counts as inactive or inconclusive. % is set by controls: 0 for no effect and ±100 for the full control effect; potency is the fitted concentration of half-maximal effect.
SMILES,HCV inhibitor,LASV entry inh,Sm TGR inh,FMDV inh,MARV entry inh,RE007 growth inh
Cc1nnc(SCC2=C(C(=O)O)N3C(=O)C(NC(=O)Cn4nc(C(F)F)c(Cl)c4C)C3SC2)s1 (stereo unspecified),5%,1%,13µM*,17%,-18%[46.1 µM],0%
O=S(=O)(c1ccccc1)N1N=C(c2ccc(Cl)cc2)CC1c1ccco1 (stereo unspecified),?,?,40µM*,0%,10µM*,-8%
CC(C)C[C@H]1CNC(=S)N1C[C@H]1CCCN1C[C@H](Cc1ccc(O)cc1)N1C[C@H](CC(C)C)N(CC2CCCCCC2)C1=S,·,·,·,-23%,·,-5%
COC(=O)c1sc(NC(=O)c2ccncc2)nc1C,22%,?,11%,26%,?,?
Cc1ccc(Nc2nc(-c3cccnc3)cs2)cc1C,?,·,9%,-2%,·,0%
CCc1ccccc1N1CC(C(=O)Nc2cc(S(=O)(=O)N3CCCC3)ccc2Cl)CC1=O (stereo unspecified),11µM*,?,-2%,-4%,-15%,-4%
CCN1C(=NCCN2CCOCC2)N[C@@H](CCc2ccccc2)C(C(=O)OC)=C1C,·,·,-25%,·,·,·
Cc1cccc(CN2CCc3c(OCC(=O)N4CCCc5ccccc54)cccc3C2=O)c1,?,4.5µM*,-13%,?,?,8%
CC(C)(C)C1CCC(OCC(O)CN2CCN(Cc3ccccc3)CC2)CC1 (stereo unspecified),32µM*,·,0%,?,·,8%
Cc1ccc(C(=O)Nc2ccc(C(=O)OCc3cc(=O)n4ccsc4n3)cc2)cc1,·,18%[46.1 µM],-2%,7%,·,·
COc1ccc(-c2cc(C)cc3c2OC(CNC(=O)/C=C/c2ccncc2)C3)nn1 (stereo unspecified),·,·,·,-17%,·,·
CC(=O)OCC1=C(C(=O)O)N2C(=O)C(NC(=O)Cn3nc(C(F)F)c(Cl)c3C)C2SC1 (stereo unspecified),9%,-5%,22µM*,-1%,10%[46.1 µM],5%
COc1cc(C(c2oc(CO)cc(=O)c2O)c2oc(CO)cc(=O)c2O)cc(OC)c1OC,20%,0%,-26%,-8%,9%,1%
CCOc1ccc(C(=O)Nc2ccc(S(=O)(=O)N3CCCCC3c3cccnc3)cc2)cc1 (stereo unspecified),·,?,0%,32µM*,·,·
COc1ccc(C(c2nnnn2C(C)(C)C)N2CCN(c3nc4ccccc4s3)CC2)cc1OC (stereo unspecified),8%,3%,1%,-18%,?,3%
CCc1ccc(NC(=O)C2CCN(S(=O)(=O)c3cccs3)CC2)cc1,4.5µM*,?,-3%,?,-9%[46.1 µM],10%
Clc1nssc1=Nc1nncs1,18%,·,50µM*,-25%,·,-1%
Cc1cn2c(=O)c3ccccc3nc2n2c(=O)c3ccccc3nc12,·,·,·,-12%,·,·
Cc1ccc(S(=O)(=O)N(C)C)cc1NC(=O)C(C)NC(C)c1cccs1 (stereo unspecified),7%,-43%,-1%,-26%,-8%,-4%
Cc1nn(C2CCS(=O)(=O)C2)c(Cl)c1/C=C/C(=O)OCC(=O)c1c[nH]c2ccccc12 (stereo unspecified),22µM*,-15%,-3%,?,?,-3%
Cc1ccc(-c2nc3c(c(SCC(=O)N4CCOCC4)n2)Cc2c(CO)cnc(C)c2O3)cc1,?,·,35µM*,8%,·,10%
CCOC(=O)c1ccccc1NC(=O)CSc1nc2ncccc2o1,·,10%[46.1 µM],0%,-6%,·,·
Cc1nc2ccc(Br)cn2c(=O)c1Cl,0%,-5%,1%,4µM*,-3%,-7%
Fc1ccc(C(Nc2ccccn2)c2c[nH]c3ccccc23)cc1 (stereo unspecified),?,·,2.8µM*,-24%,·,-24%
Cc1ccc(S(=O)(=O)N2CCN(C(=O)c3cc(=O)[nH]c4ccccc34)CC2)c(C)c1,14µM*,?,-14%,?,?,14%
SMILES,HCV inhibitor,LASV entry inh,Sm TGR inh,FMDV inh,MARV entry inh,RE007 growth inh
O=C(NC1=NCCS1)C1COc2ccccc2O1 (stereo unspecified),0%,?,-1%,10µM*,1µM*,-2%
O=C1ON=C(c2ccc(Cl)c([N+](=O)[O-])c2)/C1=C/c1cccc([N+](=O)[O-])c1O,20%,·,9%,-16%,·,10%
Cc1ccc(-c2noc(CCC(=O)NCCCN3CCN(c4cccc(Cl)c4)CC3)n2)cc1,11µM*,?,-1%,?,?,6%
Cc1ccc(-c2nnc(SCC(=O)N/N=C/c3c(C)nn(-c4ccccc4)c3C)n2-c2ccc(C)cc2)cc1,-3%,7.1µM*,4%,?,?,-4%
Clc1ccc(C(c2nnnn2C2CCCC2)N2CCN(c3nc4ccccc4s3)CC2)cc1 (stereo unspecified),6%,-14%,·,6%,?,-2%
Brc1ccc(C2=Nc3cccc4cccc(c34)N2)o1,4%,-11%,?,-23%,7%,-15%
Cc1ccc2c(c1)c(C1=c3ccccc3=NC1=O)c(O)n2C,-11%,·,0%,?,·,-7%
CC1CCC(NC(=O)C2CCN(c3nc4ccccc4s3)CC2)CC1 (stereo unspecified),10µM*,?,4%,-21%,-16%[46.1 µM],-2%
CC(C)(C)NC(=O)c1cnn(-c2ccccc2)c1C1CCN(C(=O)OC(C)(C)C)CC1,·,-20%[46.1 µM],-3%,-6%,·,·
COc1ccccc1CNc1nc(NCc2cccc(OC)c2OC)c2sccc2n1,·,·,·,40µM*,·,?
O=C(NCCc1ccc(Cl)cc1)Nc1ccc(F)cc1,5%,-3%,·,12%,4%[46.1 µM],-15%
O=C1OC(Nc2nc3ccccc3s2)c2ccccc21 (stereo unspecified),15%,24%,-11%,26%,13%,-20%
COC(=O)[C@H](NC(=O)c1cc(-c2ccccc2)nc2ccccc12)c1ccccc1,35µM*,?,·,-26%,?,7%[18.4 µM]
